An excerpt weighted towards active compounds, which were near 3.1% of everything screened.
Nrf2 block – blocks Nrf2 signaling; A549 ARE-Fluc reporter, luciferase luminescence, 18-24 h; Potency, µM (doses to about 46 µM), for inactives: at the highest dose activity change, negative = inhibition, most hits filed as inhibitors; 2.1% of 360,000 active; also: % is scaled to controls: 0 for no effect and ±100 for the full control effect; nearly all actives have a fitted effect of over 60% in size
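Concentration-response testing used A549 ARE_Fluc cells at 5000 cells/well. Following an 18-24 h compound incubation, viability was read by fluorescence (Ex 405/Em 525) and luciferase output by luminescence.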
mIDH1 inhibitor – blocks human mutant IDH1 R132H enzyme. AID 602179. Potency, µM (titrated, usually from 76.6 µM), for inactives: at the highest dose activity change, negative = inhibition, hits mostly inhibitors. 0.093% of 390,000 active. IDH1-R132H enzyme, NADPH consumption, diaphorase/resazurin fluorescence. O75874; also: % is scaled to controls: 0 for no effect and ±100 for the full control effect; nearly all actives have a fitted effect of over 65% in size
Target sequence (O75874 whole entry R132H, stated change not applied): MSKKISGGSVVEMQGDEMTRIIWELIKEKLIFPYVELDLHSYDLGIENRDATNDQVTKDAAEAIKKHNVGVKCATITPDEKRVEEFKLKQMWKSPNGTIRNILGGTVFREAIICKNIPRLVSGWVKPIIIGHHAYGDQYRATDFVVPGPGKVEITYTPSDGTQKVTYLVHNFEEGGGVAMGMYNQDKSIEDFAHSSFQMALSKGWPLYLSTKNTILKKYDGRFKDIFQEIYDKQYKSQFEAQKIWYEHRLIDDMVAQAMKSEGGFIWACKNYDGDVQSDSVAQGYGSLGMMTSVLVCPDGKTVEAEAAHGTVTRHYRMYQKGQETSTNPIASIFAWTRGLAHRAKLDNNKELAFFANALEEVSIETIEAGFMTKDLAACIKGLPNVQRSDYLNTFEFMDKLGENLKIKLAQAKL
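IDH1-R132H (0.5 ug/mL dispensed) in pH 7.5 Tris buffer was preincubated 30 min with compound, then given a substrate mix of 0.016 mM NADPH and 2 mM alpha-KG for 80 min at room temperature; remaining NADPH was read by diaphorase/resazurin fluorescence.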
Mito fusion yeast – inhibitors of mitochondrial division or activators of mitochondrial fusion; 0.23% of 320,000 active; Potency, µM (doses to about 46.1 µM), for the others: at the highest dose growth rescue (activation), usual class: activators; S. cerevisiae fusion-defective mutant growth rescue, CellTiterGlo 48 h; AID 485298; also: % of control where 0% means no effect; nearly all actives have a fitted effect of over 45% in size
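S. cerevisiae fusion-defective temperature-sensitive mutants (e.g. fzo1-1, mgm1-5) grown 48 h at 37C in YPEG (ethanol/glycerol non-fermentable) medium with 23 nl compound per well; growth rescue read as CellTiterGlo luminescence.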
TrxR1 substrate – rat thioredoxin reductase 1 substrate activity; O89049; purified TrxR1 substrate turnover, NADPH consumption readout; Potency, µM (series often up to 114 µM), for inactives: at the top dose activity change, negative = substrate turnover; 0.01% of 390,000 active; AID 588456; also: % is scaled to controls: 0 for no effect and ±100 for the full control effect; nearly all actives have a fitted effect of over 50% in size
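Rat TrxR1, dispensed at 90 nM, was prereduced with 400 uM NADPH (final) for 5 min at ~22 deg C, then incubated with compound 15 min before 400 uM selenite. A first-read NADPH fluorescence drop versus no-compound background flagged substrates.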
rTrxR1 inhibitor – blocks rat thioredoxin reductase 1; recombinant rTrxR1, NADPH fluorescence consumption, selenite substrate; Potency, µM (titrated, usually from 114 µM), inactives show top-dose activity change, negative = inhibition, actives largely listed as inhibitors; 1% of 390,000 active; also: % is scaled to controls: 0 for no effect and ±100 for the full control effect; nearly all actives have a fitted effect of over 65% in size
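Rat TrxR1 (90 nM in the dispensed reagent) was pre-reduced with 400 uM NADPH for 5 min at room temperature, then incubated with compound for 15 min. After 400 uM selenite was added, NADPH fluorescence (Ex 340/Em 450 nm) was followed for 8 min.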
A549 tox – A549 cytotoxicity, counter-screen for Nrf2 inhibitors | A549 ARE-Fluc cells, CellTiter-Fluor viability, 18-24 h | Potency, µM (doses to about 46 µM), for inactives: at the top dose activity change, negative = cytotoxicity, most hits filed as inhibitors | 0.16% of 390,000 active | AID 504648; also: % is scaled to controls: 0 for no effect and ±100 for the full control effect
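Cytotoxicity counterscreen: CellTiter-Fluor fluorescence was measured in A549 ARE_Fluc cells after 18-24 h of compound exposure in a concentration series. The subsequent BugLite luminescent read reports ARE-luciferase activity.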
* marks the source's active call; other numbers are inactive results; ? = inconclusive; nt = not tested or not shown; ! = repeats disagree; [ ] = dose if it differs, or a comment. Calls follow the shape of the dose curve; as a rule, active = well fitted curve in the direction sought with a large enough effect; inconclusive = small, poorly fitted or top-dose-only effect, or another doubt; inactive = no such curve, though single readings can be large; an effect the other way counts as inactive or inconclusive. Potency is read from the fitted curve at half-maximal effect.

SMILES	Nrf2 block	mIDH1 inhibitor	Mito fusion yeast	TrxR1 substrate	rTrxR1 inhibitor	A549 tox
Nc1cccc2cccnc12	nt	nt	nt	2%	23%[0.0914 µM]	nt
CN1C2=CC=CC=CC2=[N+](C)C12C=CC(=[N+]([O-])[O-])C=C2[N+](=O)[O-] (centres undefined)	23µM*	11%	-2%	-18%[57.1 µM]	?	18µM*
COc1ccc(N2CCN(C(=O)CSc3nnnn3-c3ccc4c(c3)OCCO4)CC2)cc1	16µM*	0%	3%	9%[57.1 µM]	15%	-2%
CCn1c(SCc2nc3ccccc3nc2C)nnc1-c1cccs1	-13%	5%	4%	-2%	-5%	1%
Cc1c(NC(=O)/C(C#N)=C/c2ccc(-c3ccc(Cl)cc3)o2)c(=O)n(-c2ccccc2)n1C	?	-1%	23%	-6%	-5%	23µM*
COc1cc(/C=C2/C(C)=C(C#N)c3nc(N)c(C#N)c(C)c32)ccc1OCC(=O)O	4%	-21%	2%	10%[57.1 µM]	-66%	-10%
O=C(CNC(=O)OCc1ccccc1)Oc1ccc2ccc(=O)oc2c1	2%	0%	13%	251%	25µM*	10%
Cc1onc(-c2ccccc2Cl)c1C(=O)Nc1nnc(C2CCCCC2)s1	?	nt	nt	-2%	11%	3%
O=C(C1=C[C@H](c2ccc(C(F)(F)F)cc2)C[C@H](OCc2ccc(CO)cc2)O1)N1CCN(Cc2ccc3c(c2)OCO3)CC1	?	-3%	6%	1%	8%	?
Cc1c(CN(C)C(=O)c2cc(-c3ccccc3)nc3ccc(Br)cc23)cnn1C	9.2µM*	-6%	nt	-4%	10%	0%
O=C(NCc1ccc2c(c1)OCO2)c1cccc(S(=O)(=O)N2CCCC2)c1	-2%	-2%	0%	-1%	4%	1%
CC(C)(C)n1ncc2c(=O)n(Cc3ccc(SC(=O)O)cc3Cl)cnc21	nt	nt	nt	0%	2%	nt
COc1ccc(F)cc1S(=O)(=O)NCCc1csc(-c2ccc(Cl)cc2)n1	nt	-9%	nt	-4%[57.1 µM]	11%[57.1 µM]	8%
Cc1ccc(C(=O)O/N=C(\N)c2cccc([N+](=O)[O-])c2)cc1	?	18%	-2%	3%	11%	-7%
CCOc1c(Br)cc(C(N)=O)cc1OCc1ccccc1	?	17%	11µM*	5%	23%	0%
O=C(NNc1ccccc1F)c1cccs1	?	nt	nt	6%	-34%	4%
O=C(Nc1cccc(-c2nnc(-c3ccccc3)o2)c1)c1ccc(Br)o1	23µM*	3%	?	10%	13%	?
O=[N+]([O-])c1ccc(N/N=C2\CC3CC=CC23)c([N+](=O)[O-])c1 (centres undefined)	23µM*	-5%	18%	6%[57.1 µM]	-44%	?
COc1ccccc1NC(CC(=O)c1ccccc1)C(=O)OCC(=O)c1ccc(Br)cc1 (centres undefined)	?	1%	-1%	-6%	71µM*	0%
CSc1nc(O)c(C(c2ccc(O)cc2)c2c(O)nc(SC)[nH]c2=O)c(=O)[nH]1	7%	-1%	3%	2%	8.9µM*	-3%
Cc1cccc(NC(=O)Cn2cc(C(=O)c3ccco3)c3ccccc32)c1C	21µM*	-27%	nt	8%	20%	-22%
O=c1c(-c2nnc(SCc3ccc(Cl)cc3)o2)cccn1Cc1ccccc1	21µM*	4%	12%	344%[57.1 µM]	155%[57.1 µM]	?
COc1cc(Nc2ccc(C)cc2)c([N+](=O)[O-])nc1[N+](=O)[O-]	4%	7%	10%	-12%	4.5µM*	-29%
CCCCNc1c(-c2ccc(OC)c(Sc3ccc(OC)cc3)c2)nc2cnccn12	?	-13%	nt	21%[57.1 µM]	-4%[57.1 µM]	-5%
CCC1(c2ccc(F)cc2)NC(=O)N(CC(=O)N2CCN(S(=O)(=O)c3ccc(Cl)cc3)CC2)C1=O (centres undefined)	-25%	5%	-8%	-7%	4%	-6%
SMILES	Nrf2 block	mIDH1 inhibitor	Mito fusion yeast	TrxR1 substrate	rTrxR1 inhibitor	A549 tox
C(=N\Nc1nc2ccccc2[nH]1)/c1ccc2ncccc2c1	21µM*	-6%	-2%	4%	14%[57.1 µM]	-7%
Cc1cc[n+](CC#N)cc1	nt	nt	nt	3%	-5%	nt
CCCC(=O)N1c2nc(C(C)C)nn2C2(CCCCC2)[C@@H]2CCCC[C@@H]21	-10%	9%	nt	-6%	-4%	0%
Cn1nnnc1Sc1ncnc2scc(-c3cccc(C#N)c3)c12	16µM*	nt	nt	nt	nt	?
CSc1ccc(C(=O)C2CCCN(C(=O)c3nn(C)c(=O)c4ccccc34)C2)cc1 (centres undefined)	18µM*	17%	-2%	3%[57.1 µM]	1%[11.4 µM]	-18%
CN(C)S(=O)(=O)c1cccc(NC(=S)Nc2cccc3cnccc23)c1	?	9%	-9%	-5%	40µM*	-11%
CCCC1(C)C(C#N)(C#N)C1(C#N)C#N	nt	nt	?	11%[57.1 µM]	?	nt
Cc1ccc(NC(=O)Cn2c(=O)cnc3ccccc32)cc1S(=O)(=O)N1CCCCC1	13µM*	17%	7%	1%	10%	-18%
CC(=O)c1c(C(C)=O)c(C)n(-c2ccc(C)c(NC(=O)c3ccccc3Cl)c2)c1C	15µM*	4%	2%	6%	14%	-9%
O=C(Nc1nnc2n1CCS2)c1ccc(F)cc1F	nt	-5%	nt	3%[57.1 µM]	15%[57.1 µM]	-1%
O=C(CNC(=O)c1ccc2cc[nH]c2c1)OC(C(=O)Nc1cc(C(F)(F)F)ccc1Cl)c1ccccc1 (centres undefined)	14%	nt	nt	nt	nt	2%
CC(C)Cn1c(=O)c2sccc2n2c(CCCC(=O)NCC(C)c3ccccc3)nnc12 (centres undefined)	-2%	-7%	nt	3%	-1%	-1%
CCOc1cc(NS(=O)(=O)c2ccccc2)c(OCC)cc1NC(=O)c1ccco1	?	8%	2%	-2%	71µM*	2%
CC1=C/C(=C(\c2cc(C)c(O)c(Br)c2)c2ccccc2S(=O)(=O)O)C=C(Br)C1=O	?	-2%	-20%	-1%	-6%	16µM*
Cc1nn(-c2ccccc2)c2nc(-c3ccncc3)cc(C(=O)NCc3ccco3)c12	-2%	-10%	5%	1%	50µM*	6%
NC(=O)c1cc(S(=O)(=O)Nc2ccc(OC(F)(F)F)cc2)cs1	18µM*	2%	14%	3%	18%	-3%
Cc1ccccc1OCC(=O)NCC(c1ccc(Cl)cc1)N1CCCCC1 (centres undefined)	5%	32%	nt	-9%	-11%	-3%
CS(=O)(=O)N(CC(O)CON=C1c2ccccc2-c2ccccc21)c1ccc(F)cc1 (centres undefined)	8.2µM*	1%	-4%	-9%[57.1 µM]	27%	-26%
CCCNC(=O)CS(=O)Cc1nc(-c2ccccc2C)oc1C (centres undefined)	-6%	13%	1%	2%[57.1 µM]	?	-6%
CSc1nc(N(C)CCO)c2sc3nc(-c4ccco4)c4c(c3c2n1)CCC4	32%	-9%	-1%	4%	7.1µM*	3%

High-throughput results as filed in PubChem.
